Experimental data as given in PubChem BioAssay.
Calls of active or inactive are those of the source.

Legend:
[1] = system: Plasmodium falciparum Sir2 (PF13_0152, Sir2A); assay: Plasmodium falciparum Sir2A binding compounds – biochemical, small-molecule microarray, 635 nm fluorescence, primary screen (AID 1098); conditions: fluorescence 635 nm, higher = more signal;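 further: score merges spot fluorescence intensity with its signal-to-noise ratio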
[2] = probe aDKK1 binding to arrayed compounds – biochemical, biotinylated probe, 635/667 nm fluorescence, primary screen (AID 1099); conditions: small-molecule microarray, higher = more signal;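 further: score merges 667nm spot fluorescence with signal to noise across triplicate slides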
[3] = probe aCHRDL2 binding to arrayed compounds – biochemical, biotinylated probe, 635/667 nm fluorescence, primary screen (AID 1100); conditions: small-molecule microarray, higher = more signal
[4] = change in splice reporter luminescence, either direction, cell-based, HEK293, spliceosome inhibition project, primary screen (AID 1101); conditions: HEK293 splicing luciferase reporter, 24 h, higher = more signal, called active from +8 up or from −8 down;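 further: HEK293 cells carrying a splicing-competent luciferase reporter gene; test concentration not given here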
[5] = target: Fibroblast growth factor 10 (Homo sapiens) (UniProt O15520); assay: compounds binding fibroblast growth factor 10 – biochemical, small-molecule microarray, 635 nm fluorescence, primary screen (AID 1102); conditions: FGF10 binding, fluorescence 635 nm, higher = more signal
[6] = system: glycogen synthase kinase-3 (GSK3A per assay name; protocol says GSK3B); assay: compounds binding glycogen synthase kinase-3 – biochemical, small-molecule microarray, 635 nm fluorescence, GSK3A, primary screen (AID 1103); conditions: fluorescence 635 nm, higher = more signal; further: the record names both GSK3A and GSK3B
[7] = target: Epidermal growth factor receptor (Homo sapiens) (UniProt P00533); assay: compounds binding epidermal growth factor receptor – biochemical, small-molecule microarray, 635 nm fluorescence, primary screen (AID 1104); conditions: EGFR binding, higher = more signal;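 further: score merges 667 nm emission intensity with spot signal to noise over triplicate slides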
[8] = target: Follistatin-related protein 3 (Homo sapiens) (UniProt O95633); assay: compounds binding follistatin-related protein 3 – biochemical, small-molecule microarray, 635 nm fluorescence, primary screen (AID 1105); conditions: FSTL3 binding, higher = more signal;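 further: score merges emission near 667 nm and signal to noise per printed spot across three slides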
[9] = target: Dickkopf-related protein 1 (Homo sapiens) (UniProt O94907); assay: small molecules binding DKK1 protein – biochemical, small-molecule microarray, 635 nm fluorescence scan, primary screen (AID 1106); conditions: higher = more signal;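 further: score merges emission near 667 nm with signal to noise over three replicate slides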
[10] = system: Inhibin beta A chain (activin A); assay: small molecules binding activin A – biochemical, small-molecule microarray, 635 nm fluorescence scan, primary screen (AID 1107); conditions: INHBA, higher = more signal;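 further: mouse activin A protein probed at 4.33 µg/mL on printed slides; score merges bound-protein fluorescence near 667 nm with spot signal-to-noise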
[11] = system: Human papillomavirus type 1a protein E7 (residues 44-93); assay: small molecules binding HPV E7 44-93 – biochemical, small-molecule microarray, residues 44-93, 635 nm fluorescence, primary screen (AID 1108); conditions: fluorescence 635 nm, higher = more signal;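 further: E7 fragment applied at 1 µg/mL in TBST for 1 h at 4 C; score combines spot fluorescence with its signal to noise ratio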
[12] = hepatitis C replication reporter changes, two-sided – Huh7 cells, luciferase reporter, HCV replication inhibitor project, primary screen (AID 1109); conditions: Huh7 HCV replicon luciferase reporter, 48 h; higher = more signal;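 further: huh7 hepatoma cells harbouring a luciferase neomycin HCV replicon reporter; luciferase luminescence as measure of HCV replicon replication; test concentration not given here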
[13] = target: Left-right determination factor 2 (Homo sapiens) (UniProt O00292); assay: small molecules binding LEFTY2 protein – biochemical, small-molecule microarray, 635 nm fluorescence scan, primary screen (AID 1110); conditions: higher = more signal
[14] = target: Calmodulin-1 (Homo sapiens) (UniProt P0DP23); assay: small molecules binding calmodulin-1 with EGTA – biochemical, small-molecule microarray, Cy5-labelled CALM1, profiling panel (AID 1111); conditions: Cy5-CALM1 binding fluorescence, higher = more signal;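 further: labelled calmodulin applied in Tris saline Tween buffer holding calcium plus EGTA and DTT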
[15] = target: Calmodulin-1 (Homo sapiens) (UniProt P0DP23); assay: small molecules binding Ca-loaded calmodulin-1 – biochemical, small-molecule microarray, Cy5-labelled CALM1, plus calcium, artefact control for SMM control-protein annotation, profiling panel (AID 1112); conditions: Cy5-CALM1 binding fluorescence, higher = more signal;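 further: score merges spot fluorescence with signal to noise from triplicate slides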
[16] = probe aWnt5a binding to arrayed compounds – biochemical, biotinylated probe, 635/667 nm fluorescence, primary screen (AID 1113); conditions: small-molecule microarray, higher = more signal;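 further: score merges 667 nm fluorescence intensity with signal-to-noise per printed feature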
[17] = probe aShh binding to arrayed compounds – biochemical, biotinylated probe, 635/667 nm fluorescence, primary screen (AID 1114); conditions: small-molecule microarray, higher = more signal;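 further: probe is biotin-labelled aShh protein from a stem cell growth factor screen; measures binding of labelled protein to compounds printed on the slide; score merges feature fluorescence at 667 nm with signal-to-noise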
[18] = probe aNog binding to arrayed compounds – biochemical, biotinylated probe, 635/667 nm fluorescence, primary screen (AID 1115); conditions: small-molecule microarray, higher = more signal;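 further: probe is biotinylated aNog protein used at 0.15 µg/mL for 1 h at 4 C; z-score combines 667 nm fluorescence of each spot with its signal to noise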
[19] = target: Torsin-1A-interacting protein 1 (Homo sapiens) (UniProt Q5JTV8); assay: compound microarray binding of lysate hLAP1 – cell lysate, small-molecule microarray, COS7 lysate, 635/667 nm fluorescence, primary screen (AID 1116); conditions: 635 nm fluorescence, higher = more signal
[20] = target: Alpha-bungarotoxin (Bungarus multicinctus) (UniProt P60615); assay: compounds binding labelled alpha-BTX control protein – biochemical, small-molecule microarray, Alexa647 label, 635/667 nm fluorescence, artefact control for SMM control protein annotation, profiling panel (AID 1117); conditions: alpha-BTX-A647 binding fluorescence, higher = more signal
Sequence of Alpha-bungarotoxin (Bungarus multicinctus) (P60615 whole entry, looked up): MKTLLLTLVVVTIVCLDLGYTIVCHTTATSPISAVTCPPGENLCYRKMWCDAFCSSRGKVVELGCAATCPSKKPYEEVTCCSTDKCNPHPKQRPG

Sequence of Left-right determination factor 2 (Homo sapiens) (O00292 whole entry, looked up): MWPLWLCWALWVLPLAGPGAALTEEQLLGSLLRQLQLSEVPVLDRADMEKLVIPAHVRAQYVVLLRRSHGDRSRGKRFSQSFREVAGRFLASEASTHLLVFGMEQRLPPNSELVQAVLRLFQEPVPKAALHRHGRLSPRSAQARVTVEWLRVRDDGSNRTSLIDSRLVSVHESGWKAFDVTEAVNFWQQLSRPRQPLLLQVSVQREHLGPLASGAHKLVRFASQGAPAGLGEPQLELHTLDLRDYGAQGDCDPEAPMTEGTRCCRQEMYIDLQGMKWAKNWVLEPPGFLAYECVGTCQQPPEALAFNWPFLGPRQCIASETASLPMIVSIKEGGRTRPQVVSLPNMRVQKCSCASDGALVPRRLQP
Sequence of Torsin-1A-interacting protein 1 (Homo sapiens) (Q5JTV8 whole entry, looked up): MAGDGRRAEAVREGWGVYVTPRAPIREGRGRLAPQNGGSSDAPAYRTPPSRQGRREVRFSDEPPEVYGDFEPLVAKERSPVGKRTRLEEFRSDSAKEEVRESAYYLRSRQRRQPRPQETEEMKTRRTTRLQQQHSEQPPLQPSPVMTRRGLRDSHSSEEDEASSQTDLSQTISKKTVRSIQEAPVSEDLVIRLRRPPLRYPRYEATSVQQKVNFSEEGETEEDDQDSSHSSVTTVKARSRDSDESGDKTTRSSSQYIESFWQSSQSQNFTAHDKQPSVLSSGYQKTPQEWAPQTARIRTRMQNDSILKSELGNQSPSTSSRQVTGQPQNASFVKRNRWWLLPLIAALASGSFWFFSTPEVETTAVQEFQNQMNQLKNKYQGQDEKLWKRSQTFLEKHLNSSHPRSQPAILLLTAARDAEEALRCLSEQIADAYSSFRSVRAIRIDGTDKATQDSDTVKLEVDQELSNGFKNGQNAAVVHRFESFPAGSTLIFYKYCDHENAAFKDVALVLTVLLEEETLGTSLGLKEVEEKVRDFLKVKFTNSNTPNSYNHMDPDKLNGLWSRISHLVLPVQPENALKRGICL
Sequence of Dickkopf-related protein 1 (Homo sapiens) (O94907 whole entry, looked up): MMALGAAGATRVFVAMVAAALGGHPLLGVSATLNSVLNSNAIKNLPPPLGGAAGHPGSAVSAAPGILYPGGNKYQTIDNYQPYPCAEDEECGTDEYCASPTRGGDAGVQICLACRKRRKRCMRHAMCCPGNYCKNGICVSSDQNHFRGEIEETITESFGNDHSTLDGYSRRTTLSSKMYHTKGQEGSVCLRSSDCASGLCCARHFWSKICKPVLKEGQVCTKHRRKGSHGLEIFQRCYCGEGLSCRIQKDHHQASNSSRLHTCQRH
Sequence of Follistatin-related protein 3 (Homo sapiens) (O95633 whole entry, looked up): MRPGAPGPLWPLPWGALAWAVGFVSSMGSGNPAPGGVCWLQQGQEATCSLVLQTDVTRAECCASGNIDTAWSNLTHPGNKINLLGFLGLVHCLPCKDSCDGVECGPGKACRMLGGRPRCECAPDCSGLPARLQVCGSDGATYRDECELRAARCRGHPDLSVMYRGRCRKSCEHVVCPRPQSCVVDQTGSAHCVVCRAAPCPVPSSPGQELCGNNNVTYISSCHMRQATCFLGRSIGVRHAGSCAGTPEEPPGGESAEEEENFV
Sequence of Epidermal growth factor receptor (Homo sapiens) (P00533 whole entry, looked up): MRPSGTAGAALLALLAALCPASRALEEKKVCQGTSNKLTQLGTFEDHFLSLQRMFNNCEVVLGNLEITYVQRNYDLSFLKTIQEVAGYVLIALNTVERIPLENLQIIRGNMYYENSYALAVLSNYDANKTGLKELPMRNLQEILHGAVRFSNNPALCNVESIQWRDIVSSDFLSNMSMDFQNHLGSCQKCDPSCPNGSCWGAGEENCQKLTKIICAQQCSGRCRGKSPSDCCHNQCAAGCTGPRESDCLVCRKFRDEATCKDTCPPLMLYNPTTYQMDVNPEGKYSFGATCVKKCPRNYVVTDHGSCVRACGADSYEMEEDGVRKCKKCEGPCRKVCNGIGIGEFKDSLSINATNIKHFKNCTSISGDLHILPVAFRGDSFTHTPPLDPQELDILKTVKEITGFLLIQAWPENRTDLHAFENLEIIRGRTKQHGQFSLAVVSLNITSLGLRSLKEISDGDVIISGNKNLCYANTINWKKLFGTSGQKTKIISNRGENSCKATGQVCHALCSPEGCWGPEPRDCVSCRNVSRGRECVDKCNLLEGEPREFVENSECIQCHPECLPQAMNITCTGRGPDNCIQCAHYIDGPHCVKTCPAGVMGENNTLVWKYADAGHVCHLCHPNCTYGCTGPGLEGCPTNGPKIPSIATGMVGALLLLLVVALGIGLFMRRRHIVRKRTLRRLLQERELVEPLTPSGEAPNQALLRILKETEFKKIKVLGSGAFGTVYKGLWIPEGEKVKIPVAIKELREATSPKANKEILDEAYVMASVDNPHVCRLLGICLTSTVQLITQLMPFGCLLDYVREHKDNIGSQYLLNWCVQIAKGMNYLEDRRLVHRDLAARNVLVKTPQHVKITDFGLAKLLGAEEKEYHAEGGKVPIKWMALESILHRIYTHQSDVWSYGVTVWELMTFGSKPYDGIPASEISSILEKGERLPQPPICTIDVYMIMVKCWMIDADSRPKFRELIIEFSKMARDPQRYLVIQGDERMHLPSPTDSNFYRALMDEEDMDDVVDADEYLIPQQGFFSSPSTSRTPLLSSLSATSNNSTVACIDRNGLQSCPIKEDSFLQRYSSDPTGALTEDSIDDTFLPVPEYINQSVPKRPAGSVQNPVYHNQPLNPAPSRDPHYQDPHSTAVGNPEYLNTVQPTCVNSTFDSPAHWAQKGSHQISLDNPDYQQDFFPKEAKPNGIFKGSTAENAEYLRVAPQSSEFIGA
Sequence of Fibroblast growth factor 10 (Homo sapiens) (O15520 whole entry, looked up): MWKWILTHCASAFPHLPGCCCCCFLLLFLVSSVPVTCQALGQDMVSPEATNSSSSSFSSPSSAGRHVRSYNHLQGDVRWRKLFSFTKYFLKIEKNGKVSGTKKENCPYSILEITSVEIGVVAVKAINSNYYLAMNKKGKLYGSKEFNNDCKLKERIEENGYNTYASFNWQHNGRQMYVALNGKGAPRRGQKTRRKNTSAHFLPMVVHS

Compound	composite z-score [1]	composite z-score [2]	composite z-score [3]	z-score [4]	composite z-score [5]	composite z-score [6]	composite z-score [7]	composite z-score [8]	composite z-score [9]	composite z-score [10]	composite z-score [11]	z-score [12]	composite z-score [13]	composite z-score [14]	composite z-score [15]	composite z-score [16]	composite z-score [17]	composite z-score [18]	composite z-score [19]	composite z-score [20]
COc1ccc(COC(=O)NN=C2C[C@@H](O)[C@@H](O)[C@@H]3[C@@H]4C(=O)N(Cc5ccccc5)C(=O)[C@@H]4CC[C@H]23)cc1	-0.515	0.743	1.39	-0.262 (inactive)	-0.259	-0.623	-0.432	-0.22	-1.15	0.0152	1.36	-0.632	-0.475	0.0114	-0.435	-0.0758	-0.206	0.194	0.589	0.469
CC(C)(C)N1C(=O)[C@H]2[C@H]3[C@H](O)[C@H](O)CC(=O)[C@H]3CC[C@H]2C1=O	0.0159	-0.282	-0.674	-0.432 (inactive)	0.287	0.694	0.456	0.426	0.624	-0.167	0.487	-0.041	0.473	0.133	-0.816	0.0267	-0.186	-0.0996	0.274	0.642
CC(C)=CCCC(C)=CCON=C1C[C@@H](O)[C@@H](O)[C@@H]2[C@@H]3C(=O)N(c4cccc(Oc5ccccc5)c4)C(=O)[C@@H]3CC[C@@H]12	0.517	0.132	-0.209	-0.991 (inactive)	0.612	-0.112	0.118	0.574	0.373	0.399	1.21	-1.36	0.353	0.33	-0.126	-0.13	-0.0064	-0.287	0.444	0.305
CCN1C(=O)[C@H]2[C@H]3[C@H](O)[C@H](O)CC(=O)[C@@H]3CC[C@H]2C1=O	0.677	-0.22	-0.478	-0.0387 (inactive)	0.492	0.692	0.555	0.688	0.396	-0.167	0.869	0.105	0.685	0.0536	-0.493	-0.192	-0.138	-0.237	0.467	0.488
CO[C@H]1COC(=O)[C@@H](C)COC(=O)[C@H](C)NC(=O)CC=C[C@H]1C	0.473	-0.537	-1.73	-0.0731 (inactive)	0.577	0.732	0.785	1.54	1.32	1.13	-0.328	-0.399	1.28	-0.451	-1.98	-0.178	-0.243	-0.379	-0.15	-0.354
CC(C)=CCCC(C)=CCON=C1C[C@@H](O)[C@@H](O)[C@@H]2[C@@H]3C(=O)N(c4ccc(F)cc4F)C(=O)[C@@H]3CC[C@H]12	0.176	-0.016	-0.428	-0.956 (inactive)	0.0906	0.349	0.531	1.08	0.612	0.342	1.36	0.19	0.621	-0.0184	-0.778	-0.124	0.0668	-0.379	0.153	0.39
